Test results published in PubChem BioAssay (NCATS).
Results filed as inconclusive are left out. Entries that show only a call come without a potency. Calls of active or inactive are those of the source. Calls come from the whole dose curve; as a rule, active = well fitted curve in either direction with a large enough effect (not every such curve was filed as active); inconclusive = small, poorly fitted or top-dose-only effect, or another doubt; inactive = flat fitted curve, though single readings scatter.

molecular target: Mitogen-activated protein kinase 10 (Mus musculus) (UniProt Q61831); assay: JNK3 AlphaScreen Assay (AID 530); conditions: JNK3 lysate, c-Jun phosphorylation; series mostly up to 25.6 µM;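 note: kinase came from lysate of stimulated human HepG2 cells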
Source text: NIH Chemical Genomics Center [NCGC]
NIH Molecular Libraries Screening Centers Network [MLSCN]
The c-jun N-terminal kinase (JNK) family are serine/threonine protein kinases that phosphorylate c-jun, a component of the transcription factor […] (AP-1). JNK kinases are members of the mitogen-activated protein kinase family including the extracellular regulated kinases and p38 kinases. Three JNK genes (JNK 1, 2, and 3) have been identified in humans so far. JNK1 and JNK2 have a broad distribution and JNK3 is primarily found in neuronal tissues and cardiac myocytes.
JNK3 has been under consideration as a target for the treatment of neurodegenerative disorders. […] JNK pathway is also involved in pathological process in a mouse model of Parkinson's disease (Xia et al., 2001).
Given these potential tissue distributions and links to neuroprotection, JNK3 inhibitors should provide useful investigational tools to study the role of this kinase in several diseases including, arthritis, stroke, myocardial infarction, ischemic injury and Parkinson's disease.
A homogeneous AlphaScreen is developed to measure the activity of JNK3. AlphaScreen is a two bead-based proximity-dependent chemical energy transfer luminescent assay platform. The phosphorylation of a biotinylated c-jun substrate by JNK3 can be detected with an antibody raised against phosphorylated c-jun. This process brings streptavidin donor beads and Protein-A acceptor beads to within a proximity range of <200 nm, and subsequently lead a chemical luminescent reaction upon exciting donor beads with 680 nm laser excitation light. Inhibition of JNK3 activity by small molecules and subsequent decrease in the antibody binding to biotinylated c-jun could attenuate or abolish this chemical luminescent reaction.
Yang DD, Kuan CY, Whitmarsh AJ, Rincon M, Zheng TS, Davis RJ, Rakic P and Flavell RA (1997) Absence of excitotoxicity-induced apoptosis in the hippocampus of mice lacking the Jnk3 gene. Nature 389:865-870. [PMID: 9349820]
Herdegen T, Claret FX, Kallunki T, Martin-Villalba A, Winter C, Hunter T, and Karin M (1998) Lasting N-terminal phosphorylation of c-Jun and activation of c-Jun N-terminal kinases after neuronal injury. J.Neurosci. 18:5124-5135. [PMID: 9651196]
Xia XG, Harding T, Weller M, Bieneman A, Uney JB and Schulz JB (2001) Gene transfer of the JNK interacting protein-1 protects dopaminergic neurons in the MPTP model of Parkinson's disease. Proc.Natl.Acad.Sci.U.S.A. 98:10433-10438.
NCGC Assay Protocol Summary:
GST-cJun (1-79) (Stratagene, La Jolla CA, #205145) was biotnylated by PerkinElmer (PerkinElmer-BioSignalInc. Montreal, Canada) and was detectable by the streptavidin Donor beads. Anti-(phospho)cJun (Ser73) antibody was from UpState (Charlottesvilles, VA, #06-659). JNK3-containing lysates were generated from HepG2 cells and pre-activated by interleukin1-beta and tumor necrosis factor alpha. All reagents were stored at -20 C before using. Phosphorylated biotinylated-GST-cJun was recognized by Anti-(phospho)cJun (Ser73) antibody and this process brings acceptor and donor beads together. Therefore JNK3 phosphorylation of cJun can be measured by Alpha reading by EnVision (PerkinElmer, Boston, MA).
The composition of kinase buffer was (in mM) 20 tris- HCl (pH 7.6) 10 MgCl2, 1 DTT, and 0.1 Na3VO4 and 0.01% Tween-20. Beads were diluted in detection buffer containing (in mM) 20 tris-HCl (pH 7.7), 20 NaCl and 80 EDTA and 0.3% BSA. The assay was performed at room temperature. All compounds were screened as titrations from 0.6 nM to 46 uM final concentration. The assay was performed in 1536-well format (white solid bottom and untreated) as follows:
Sequence,Parameter,Value,Description
1,Reagent,3 uL,Biotin-GST-cJun, Anti-(phospho)cJun and pre-activated JNK3-containing lysates
2,Compound,23 nL,Final concentration was 0.6nM to 46uM
3,Time,15 minutes,Room Temperature
4,Reagent,1 uL,ATP final concentration 10uM
6,Reagent,0.5 uL,2ng/well bead mixture
[…]
Potency is the fitted concentration of half-maximal effect.

Structure (SMILES) | Potency
CC(C)(C)NC[C@H](O)COc1cccc2c1CCCC2=O | inactive
O=C(O)CCC(=O)Nc1ccc(S(=O)(=O)Nc2nccs2)cc1 | inactive
CCCCNc1ccc(C(=O)OCCOCCOCCOCCOCCOCCOCCOCCOCCOC)cc1 | inactive
CCN(CC)CCNc1ccc(CO)c2sc3ccccc3c(=O)c12 | inactive
CCCc1ncc(C[n+]2ccccc2C)c(N)n1 | inactive
O=C(CCCN1CC=C(n2c(=O)[nH]c3ccccc32)CC1)c1ccc(F)cc1 | inactive
CC[C@H](c1ccc(O)cc1)[C@@H](CC)c1ccc(O)cc1 | inactive
CNCCc1ccccn1 | inactive
NC(N)=NCc1cccc(I)c1 | inactive
O=C(c1ccc(F)cc1)C1CCN(CCn2c(=S)[nH]c3ccccc3c2=O)CC1 | inactive
NCCNc1cccc2ccccc12 | inactive
NS(=O)(=O)c1cc(C(=O)O)cc(N2CCCC2)c1Oc1ccccc1 | inactive
O=C(O)c1ccc(S(=O)(=O)N(Cl)Cl)cc1 | inactive
CCOC(=O)Nc1ccc2c(c1)N(C(=O)CCN1CCOCC1)c1ccccc1S2 | inactive
CCOc1ccccc1C(N)=O | inactive
CN1CCC(OC(c2ccccc2)c2ccccc2)CC1 | inactive
CN=C(N)NCCC[C@H](N)C(=O)O | inactive
COc1cc(C(=O)NCc2ccc(OCCN(C)C)cc2)cc(OC)c1OC | inactive
OC[C@H]1O[C@@H]2O[C@H]3[C@H](O)[C@@H](O)[C@@H](O[C@H]4[C@H](O)[C@@H](O)[C@@H](O[C@H]5[C@H](O)[C@@H](O)[C@@H](O[C@H]6[C@H](O)[C@@H](O)[C@@H](O[C@H]7[C@H](O)[C@@H](O)[C@@H](O[C@H]8[C@H](O)[C@@H](O)[C@@H](O[C@H]1[C@H](O)[C@H]2O)O[C@@H]8CO)O[C@@H]7CO)O[C@@H]6CO)O[C@@H]5CO)O[C@@H]4CO)O[C@@H]3CO | inactive
NS(=O)(=O)Cc1noc2ccccc12 | inactive

Structure (SMILES) | Potency
O=C1C(=O)c2ccccc2C(O)=C1C1CCC(c2ccc(Cl)cc2)CC1 (stereo not given) | inactive
CCCCc1cc2ccccc2c(OCCN(C)C)n1 | inactive
Oc1c(Cl)cc(Cl)c(Cl)c1Cc1c(O)c(Cl)cc(Cl)c1Cl | inactive
CCOc1ccc(NC(C)=O)cc1 | inactive
C[N+]1(C)CCC(=C(c2ccccc2)c2ccccc2)CC1 | inactive
Oc1ccc(Cl)cc1Cc1cc(Cl)ccc1O | inactive
CCc1oc2ccccc2c1C(=O)c1cc(Br)c(O)c(Br)c1 | inactive
C/C=C/c1ccc(O)c(OC)c1 | inactive
COc1cc(N)c(Cl)cc1C(=O)NC1CCN(Cc2ccccc2)CC1 | inactive
Cc1c(-c2ccccc2)oc2c(C(=O)OCCN3CCCCC3)cccc2c1=O | inactive
CCN(CC)CCNC(=O)COc1ccc(OC)cc1 | inactive
CN1CCc2cccc3c2[C@H]1Cc1ccc(O)c(O)c1-3 | 6.31 µM (active)
COc1ccc(C(=O)c2ccccc2O)c(O)c1 | inactive
COc1cc(C)nc(-n2nc(C)cc2OC)n1 | inactive
N=C(N)N1CCc2ccccc2C1 | inactive
O=C(O)CCc1nc2ccccc2[nH]1 | inactive
NC(=O)c1ccccc1O | inactive
CCN(CC)CCNC(=O)c1cc(Br)c(N)cc1OC | inactive
C=C[C@H]1CN2CC[C@H]1C[C@@H]2[C@@H](O)c1ccnc2ccc(OC)cc12 | inactive
COc1ccc(C(=O)c2ccccc2)c(O)c1 | inactive
